# According to paper PMC11102862:
# What was measured:
# [1] = target: U5 small nuclear ribonucleoprotein TSSC4 (UniProt Q9Y5U2); assay: cross-linking mass spectrometry
# [2] = target: Pre-mRNA-processing-splicing factor 8 (UniProt Q6P2Q9); assay: cross-link between two proteins; cross-linking mass spectrometry
# [3] = target: Thioredoxin-like protein 4A (UniProt P83876); assay: as above
# [4] = target: U5 small nuclear ribonucleoprotein 40 kDa protein (UniProt Q96DI7); assay: as above
# [5] = target: CD2 antigen cytoplasmic tail-binding protein 2 (UniProt O95400); assay: as above
# Sequence of CD2 antigen cytoplasmic tail-binding protein 2 (O95400 whole entry): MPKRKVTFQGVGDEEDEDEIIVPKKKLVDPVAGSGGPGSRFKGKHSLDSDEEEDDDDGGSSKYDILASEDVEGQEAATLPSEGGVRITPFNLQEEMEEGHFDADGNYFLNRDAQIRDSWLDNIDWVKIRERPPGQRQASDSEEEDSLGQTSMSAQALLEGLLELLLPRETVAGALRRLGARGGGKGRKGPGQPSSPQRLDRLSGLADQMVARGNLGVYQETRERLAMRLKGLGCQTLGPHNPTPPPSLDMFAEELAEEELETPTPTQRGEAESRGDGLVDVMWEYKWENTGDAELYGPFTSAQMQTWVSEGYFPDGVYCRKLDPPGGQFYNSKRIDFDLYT
# Sequence of U5 small nuclear ribonucleoprotein 40 kDa protein (Q96DI7 whole entry): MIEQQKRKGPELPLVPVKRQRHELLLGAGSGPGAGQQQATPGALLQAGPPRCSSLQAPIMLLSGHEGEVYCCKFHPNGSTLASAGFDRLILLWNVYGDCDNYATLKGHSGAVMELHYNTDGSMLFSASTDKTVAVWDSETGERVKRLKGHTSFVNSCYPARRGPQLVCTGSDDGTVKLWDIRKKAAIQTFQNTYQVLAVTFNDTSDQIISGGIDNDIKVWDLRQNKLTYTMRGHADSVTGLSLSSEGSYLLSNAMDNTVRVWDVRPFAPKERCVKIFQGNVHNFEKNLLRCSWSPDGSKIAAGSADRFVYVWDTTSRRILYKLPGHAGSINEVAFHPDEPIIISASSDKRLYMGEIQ
# Sequence of Thioredoxin-like protein 4A (P83876 whole entry): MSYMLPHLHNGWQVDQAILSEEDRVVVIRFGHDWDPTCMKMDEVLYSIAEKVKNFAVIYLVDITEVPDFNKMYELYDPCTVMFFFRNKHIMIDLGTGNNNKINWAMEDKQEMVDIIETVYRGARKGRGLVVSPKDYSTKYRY
# Sequence of U5 small nuclear ribonucleoprotein TSSC4 (Q9Y5U2 whole entry): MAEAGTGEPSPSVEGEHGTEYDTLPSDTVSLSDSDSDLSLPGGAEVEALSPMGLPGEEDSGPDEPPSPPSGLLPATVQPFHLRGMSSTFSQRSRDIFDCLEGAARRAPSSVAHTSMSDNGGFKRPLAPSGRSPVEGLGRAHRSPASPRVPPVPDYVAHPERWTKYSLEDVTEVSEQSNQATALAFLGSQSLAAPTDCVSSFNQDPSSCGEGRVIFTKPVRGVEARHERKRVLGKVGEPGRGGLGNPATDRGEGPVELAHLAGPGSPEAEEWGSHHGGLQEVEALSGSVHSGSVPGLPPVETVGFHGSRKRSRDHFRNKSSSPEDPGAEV
substance,measurement,setting,value
"U5 small nuclear ribonucleoprotein 200 kDa helicase, O75643",listed as a hit,[1],yes
"CD2 antigen cytoplasmic tail-binding protein 2, O95400",listed as a hit,[2],yes
same,listed as a hit,[3],yes
same,listed as a hit,[4],yes
"Pre-mRNA-processing factor 6, O94906",listed as a hit,[5],yes
same,listed as a hit,[4],yes
